Screen size: about 310,000 compounds; about 14,000 (4.5%) showed an effect of 50% or more. The effect is printed as a negative number. This is one part of a sample in which strong results are shown more often than they occur.
Target: human ether-à-go-go-related gene (hERG) potassium channel (human, UniProt Q12809)
Experiment: primary screen, population patch clamp on CHO cells stably expressing hERG; higher = less effect of the substance
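Also: peak tail current of the secondary pulse compared with the same well before compound.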

Chain of human ether-à-go-go-related gene (hERG) potassium channel (Q12809 whole entry, looked up): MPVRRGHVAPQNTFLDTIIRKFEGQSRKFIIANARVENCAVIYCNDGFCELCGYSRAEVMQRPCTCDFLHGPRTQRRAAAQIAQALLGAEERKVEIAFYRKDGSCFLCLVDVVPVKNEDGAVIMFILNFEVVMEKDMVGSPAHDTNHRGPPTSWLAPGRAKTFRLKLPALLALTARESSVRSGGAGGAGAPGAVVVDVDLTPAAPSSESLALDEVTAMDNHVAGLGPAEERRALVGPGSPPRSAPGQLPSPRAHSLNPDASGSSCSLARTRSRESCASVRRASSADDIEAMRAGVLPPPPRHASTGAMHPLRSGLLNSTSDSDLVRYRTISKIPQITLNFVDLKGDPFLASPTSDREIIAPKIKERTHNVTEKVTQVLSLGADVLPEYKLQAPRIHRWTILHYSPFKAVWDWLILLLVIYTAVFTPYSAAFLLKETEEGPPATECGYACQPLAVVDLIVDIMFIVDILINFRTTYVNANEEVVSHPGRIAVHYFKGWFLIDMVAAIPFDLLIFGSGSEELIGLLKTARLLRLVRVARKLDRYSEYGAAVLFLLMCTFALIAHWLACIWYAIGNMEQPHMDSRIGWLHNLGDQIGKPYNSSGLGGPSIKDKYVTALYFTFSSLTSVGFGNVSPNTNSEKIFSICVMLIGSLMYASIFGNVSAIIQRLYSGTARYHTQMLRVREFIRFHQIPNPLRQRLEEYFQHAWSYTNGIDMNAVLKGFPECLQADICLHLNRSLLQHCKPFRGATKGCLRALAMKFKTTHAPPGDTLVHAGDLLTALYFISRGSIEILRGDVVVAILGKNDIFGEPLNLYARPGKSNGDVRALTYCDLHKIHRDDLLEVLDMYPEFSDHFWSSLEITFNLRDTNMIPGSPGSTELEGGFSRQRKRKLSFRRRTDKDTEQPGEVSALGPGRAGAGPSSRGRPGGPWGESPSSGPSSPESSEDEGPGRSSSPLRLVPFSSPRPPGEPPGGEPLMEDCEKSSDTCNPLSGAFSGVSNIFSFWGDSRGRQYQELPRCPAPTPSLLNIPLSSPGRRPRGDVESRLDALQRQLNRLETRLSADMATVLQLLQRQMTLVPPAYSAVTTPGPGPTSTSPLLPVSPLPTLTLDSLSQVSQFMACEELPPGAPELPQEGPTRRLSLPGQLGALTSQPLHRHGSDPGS

Going from `O=C(/C=C/c1ccco1)NC(=S)Nc1ccccn1` to `Cn1c(SCC(=O)N/N=C/C=C/c2ccco2)nc2ccccc21`, the “hERG current change (%, negative = inhibition) at 10uM” value falls from -3.42% to -42.9%.

First: CC(=O)Cc1nsc(NC(=O)c2cccc(F)c2)n1
Second: COc1ccc(C(=O)Nc2nc3ccc(OC)cc3s2)cc1
The “hERG current change (%, negative = inhibition) at 10uM” value of the first is lower: 12.5% for the first, 12.6% for the second.

Compared with `O=C(Nc1ccccc1C(=O)N1CCCCC1)c1ccccc1C(F)(F)F`, `COc1ccccc1NC(=O)CSc1c2c(nc3ccccc13)CCC2` is lower in “hERG current change (%, negative = inhibition) at 10uM” value: 27.6% for the first, -26.3% for the second.

Compared with `Cc1ccc(N2C(=O)C(CN(C)C)C2c2ccccc2)cc1` (stereo not shown), `Cc1ccc(N2C(=O)C(CN3CCCC3)C2c2ccccc2)cc1` (stereo not shown) is lower in “hERG current change (%, negative = inhibition) at 10uM” value: -33.1% for the first, -78.5% for the second.

Compared with `COc1ccc(N2C(=O)C(CN3CCN(C)CC3)C2c2ccccc2)cc1` (stereo not shown), `COc1ccc(N2C(=O)C(CN3CCCCC3)C2c2ccccc2)cc1` (stereo not shown) is higher in “hERG current change (%, negative = inhibition) at 10uM” value: -16% for the first, -12% for the second.

Going from `Cc1ccc(N2C(=O)C(CN3CCCCC3)C2c2ccccc2)cc1` (stereo not shown) to `Cc1ccc(N2C(=O)C(CN3CCOCC3)C2c2ccccc2)cc1` (stereo not shown), the “hERG current change (%, negative = inhibition) at 10uM” value rises from -62.6% to -26.5%.

Going from `CC(=O)c1cccc(NS(=O)(=O)c2cc(OCC(N)=O)c(C)cc2Cl)c1` to `Cc1ccc2c(COC(=O)c3ccc(NC(=O)CC#N)cc3)cc(=O)oc2c1C`, the “hERG current change (%, negative = inhibition) at 10uM” value falls from 6.92% to 3.63%.

Compared with `COc1ccc(CN(C(=O)c2ccc(CN3CCOCC3)o2)C(C(=O)NCC2CCCO2)c2ccc(F)cc2)cc1` (stereo not shown), `COc1ccc(NC(=O)CSc2c3c(nc4ccccc24)CCCC3)c(OC)c1` is lower in “hERG current change (%, negative = inhibition) at 10uM” value: -4.38% for the first, -47.5% for the second.

Compared with `O=C(Cc1ccc(Cl)c(Cl)c1)OCC(=O)c1ccc[nH]1`, `CCN(CCNCC(O)COCc1ccc(Cl)cc1)c1cccc(C)c1.O=C(O)C(=O)O` (stereo not shown) is higher in “hERG current change (%, negative = inhibition) at 10uM” value: -24.9% for the first, -18.2% for the second.

Going from `O=C(COC(=O)c1cccc([N+](=O)[O-])c1)NCC1CCCO1` (stereo not shown) to `COc1ccc(OC)c(NC(=O)COC(=O)c2c3c(nc4ccccc24)CCCC3)c1`, the “hERG current change (%, negative = inhibition) at 10uM” value falls from 8.06% to 1.03%.

Going from `Cc1c(NC(=O)COC(=O)C2CC3C=CC2C3)c(=O)n(-c2ccccc2)n1C` (stereo not shown) to `COc1ccc(NC(=O)CSc2c3c(nc4ccccc24)CCC3)c(OC)c1`, the “hERG current change (%, negative = inhibition) at 10uM” value falls from 13.2% to -36.9%.

Compared with `COCCNC(=O)c1ccc(C)c(NC(=O)C2=C(C)OCCS2)c1`, `CCCNC(=O)c1ccc(C)c(NC(=O)C2=C(C)OCCS2)c1` is lower in “hERG current change (%, negative = inhibition) at 10uM” value: 21.1% for the first, 3.06% for the second.

Going from `CC1=C(C(=O)Nc2cc(C(=O)NCCC(C)C)ccc2C)SCCO1` to `Cc1cccc2c1-c1sc(C(=O)NCCCN3CCCC(C)C3)cc1CO2` (stereo not shown), the “hERG current change (%, negative = inhibition) at 10uM” value falls from -52.4% to -77.9%.

Going from `O=C(CSc1nnc(-c2cccs2)o1)N1CCc2ccccc21` to `O=C(CSc1nnc(-c2ccncc2)s1)Nc1ccccc1`, the “hERG current change (%, negative = inhibition) at 10uM” value rises from -10.5% to 3.19%.

First: CC12CCC(C(=O)Nc3ccc(Br)cn3)(OC1=O)C2(C)C (stereo not shown)
Second: COc1cccc(C(=O)Cn2c(Br)nc3c2c(=O)n(C)c(=O)n3C)c1
The “hERG current change (%, negative = inhibition) at 10uM” value of the first is higher: 7.13% for the first, -13.1% for the second.

Going from `O=C(O)CCCN1C(=O)c2ccc(Oc3cccc([N+](=O)[O-])c3)cc2C1=O` to `CN1C(=O)c2ccc(NC(=O)c3c(F)c(F)c(F)c(F)c3F)cc2C1=O`, the “hERG current change (%, negative = inhibition) at 10uM” value rises from 17.6% to 18.3%.

Going from `Cc1cccc(NC(=O)c2cc3c(s2)-c2c(C)cccc2OC3)n1` to `CCOC(=O)c1cc2c(s1)-c1c(C)cccc1OC2`, the “hERG current change (%, negative = inhibition) at 10uM” value falls from 29.2% to 7.36%.

First: Cc1cccc2c1-c1sc(C(=O)NCCCN3CCC(C)CC3)cc1CO2
Second: CCCN1CCN(CCCNC(=O)c2cc3c(s2)-c2c(C)cccc2OC3)CC1
The “hERG current change (%, negative = inhibition) at 10uM” value of the first is higher: -77.6% for the first, -85.2% for the second.

First: Cc1cccc2c1-c1sc(C(=O)N3CCc4ccccc4C3)cc1CO2
Second: Cc1cccc2c1-c1sc(C(=O)N3CCCCC3)cc1CO2
The “hERG current change (%, negative = inhibition) at 10uM” value of the first is higher: -2.75% for the first, -18.6% for the second.

Going from `CCOC(=O)N1CCN(C(=O)c2cc3c(s2)-c2c(C)cccc2OC3)CC1` to `CCN1CCN(C(=O)c2cc3c(s2)-c2c(C)cccc2OC3)CC1`, the “hERG current change (%, negative = inhibition) at 10uM” value falls from -15.5% to -17.8%.

Going from `S=c1[nH]nc(-c2ccccc2)n1/N=C/c1cccc(Br)c1` to `Brc1ccc(-c2ccccc2)cc1`, the “hERG current change (%, negative = inhibition) at 10uM” value falls from 21.4% to 0.132%.

Going from `CC(C(=O)N1CCOCC1)N1C(=O)c2cccc3cccc(c23)C1=O` (stereo not shown) to `Cc1cccc(C)c1Nc1c(-c2ccc(N3CCOCC3)cc2)nc2ncccn12`, the “hERG current change (%, negative = inhibition) at 10uM” value falls from 16.6% to -19%.

Compared with `COc1cc(OC)cc(-c2c(-c3cccs3)c3cc(-c4cnc(OC)nc4)ccc3n2C)c1`, `Cc1cc(C)c2nc(NNC(=O)c3cc(-c4cccs4)nc4ccccc34)sc2c1` is higher in “hERG current change (%, negative = inhibition) at 10uM” value: 1.57% for the first, 18.3% for the second.

Compared with `O=S(=O)(/N=C(/NC(=S)Nc1ccccc1)c1ccccc1)c1ccc(Cl)cc1`, `CC(C)c1ccc(NC(=S)NN(c2ccccc2)c2ccccc2)cc1` is lower in “hERG current change (%, negative = inhibition) at 10uM” value: 18.9% for the first, 12.7% for the second.

Compared with `Cc1ccc(/C=N/NC(=O)CSc2nc3ccccc3n2Cc2ccccc2)o1`, `Cc1ccc(/C=N/NC(=O)CSc2nc3ccccc3n2Cc2ccc(Cl)cc2)o1` is higher in “hERG current change (%, negative = inhibition) at 10uM” value: -33.9% for the first, -16.2% for the second.

Compared with `O=C(CSc1nc2ccccc2n1Cc1ccccc1)N/N=C/c1ccccc1C(=O)O`, `O=C(CSc1nc2ccccc2n1Cc1ccccc1)N/N=C/c1ccco1` is lower in “hERG current change (%, negative = inhibition) at 10uM” value: -0.979% for the first, -60.7% for the second.

Going from `CCn1c(SCC(=O)N/N=C/C=C\c2ccco2)nc2ccccc21` to `Cn1c(SCC(=O)N/N=C/C=C\c2ccco2)nc2ccccc21`, the “hERG current change (%, negative = inhibition) at 10uM” value falls from -9.42% to -50.6%.

Compared with `Cn1c(SCC(=O)N/N=C/c2ccco2)nc2ccccc21`, `Cc1ccc(Cn2c(SCC(=O)N/N=C/c3ccc(C)o3)nc3ccccc32)cc1` is lower in “hERG current change (%, negative = inhibition) at 10uM” value: -2.38% for the first, -61.1% for the second.

First: Cc1cc(NC(=O)CSc2ccccn2)no1
Second: CCOc1ccc2[nH]c3nc(SCC(=O)NC4CCCC4)nnc3c2c1
The “hERG current change (%, negative = inhibition) at 10uM” value of the first is lower: 11.3% for the first, 14.1% for the second.

Compared with `CN(C(=O)c1ccno1)c1nnc(-c2cnccn2)s1`, `Nc1ccc(-c2cnc[nH]2)cc1[N+](=O)[O-]` is lower in “hERG current change (%, negative = inhibition) at 10uM” value: 6.99% for the first, -0.302% for the second.

Going from `CC(C)(C)NC(=S)N/N=C/c1cc(Br)c(O)c(Br)c1` to `COc1ccc(C)cc1Nc1c2c(nc3ccccc13)CCC2`, the “hERG current change (%, negative = inhibition) at 10uM” value falls from 29.8% to -56.7%.

First: CCC12CN3CCN(CC(C3)C1O)C2 (stereo not shown)
Second: CC1CCN(C(=O)CSc2nnc(-c3ccc(S(=O)(=O)N4CCOCC4)cc3)n2C)CC1
The “hERG current change (%, negative = inhibition) at 10uM” value of the first is lower: -6.76% for the first, -4.38% for the second.

Compared with `O=C(NCc1ccccc1)c1ccc2nc(-c3ccco3)c(-c3ccco3)nc2c1`, `COc1ccc(OC)c(NC(=O)c2c3c(nc4ccccc24)CCC3)c1` is lower in “hERG current change (%, negative = inhibition) at 10uM” value: -10.7% for the first, -21.8% for the second.

First: Cc1ccc(-c2cc(-c3ccccc3)cc(-c3ccccc3)[n+]2-c2ccc(C(=O)O)cc2)cc1.[O-][Cl+3]([O-])([O-])[O-]
Second: O=C(O)c1ccc(-[n+]2c(-c3ccccc3)cc(-c3ccccc3)cc2-c2ccccc2)cc1.[O-][Cl+3]([O-])([O-])[O-]
The “hERG current change (%, negative = inhibition) at 10uM” value of the first is lower: 4.17% for the first, 14.8% for the second.

Going from `Cc1ccc(-c2cc(-c3ccc(C)cc3)[n+](-c3ccccc3)c(-c3ccc(C)cc3)c2)cc1.[O-][Cl+3]([O-])([O-])[O-]` to `Cc1ccc(-c2cc(-c3ccccc3)cc(-c3ccccc3)[n+]2-c2ccccc2)cc1.[O-][Cl+3]([O-])([O-])[O-]`, the “hERG current change (%, negative = inhibition) at 10uM” value falls from -80.2% to -82.1%.

First: Brc1ccc(-[n+]2c(-c3ccccc3)cc(-c3ccccc3)cc2-c2ccccc2)cc1.[O-][Cl+3]([O-])([O-])[O-]
Second: Oc1ccc(-[n+]2c(-c3ccccc3)cc(-c3ccccc3)cc2-c2ccccc2)cc1.[O-][Cl+3]([O-])([O-])[O-]
The “hERG current change (%, negative = inhibition) at 10uM” value of the first is lower: -73.8% for the first, -71.3% for the second.

Going from `Clc1ccc(OCCOCCOc2cccc3cccnc23)c(Br)c1` to `COc1ccc(C)cc1Nc1nc(N)c2ccccc2n1.Cl`, the “hERG current change (%, negative = inhibition) at 10uM” value falls from 0.0859% to -12.8%.

Compared with `O=C(CCS(=O)(=O)c1ccc(Br)cc1)N1CCCCCC1`, `O=C(NCc1ccc2c(c1)OCO2)c1ccc2c(=O)n(C3CCCC3)c(=O)[nH]c2c1` is higher in “hERG current change (%, negative = inhibition) at 10uM” value: -25.3% for the first, 4.61% for the second.

Compared with `O=C(O)c1ccccc1NCCO`, `COc1ccccc1Nc1c2c(nc3ccccc13)CCC2` is lower in “hERG current change (%, negative = inhibition) at 10uM” value: 33.8% for the first, -45.6% for the second.

First: [O-][Cl+3]([O-])([O-])[O-].c1ccc(-c2cc(-c3ccccc3)[n+](-c3ccccc3)c(-c3ccccc3)c2)cc1
Second: O=[N+]([O-])c1ccc(-[n+]2c(-c3ccccc3)cc(-c3ccccc3)cc2-c2ccccc2)cc1.[O-][Cl+3]([O-])([O-])[O-]
The “hERG current change (%, negative = inhibition) at 10uM” value of the first is lower: -71.3% for the first, 4.73% for the second.

Going from `COc1ccc(OC)c(Nc2c3c(nc4ccccc24)CCC3)c1` to `COc1ccc(Nc2c3c(nc4ccccc24)CCC3)c(OC)c1`, the “hERG current change (%, negative = inhibition) at 10uM” value rises from -67.8% to -64.7%.

Going from `Nc1ccc2nc3c(c(Cl)c2c1)CCCC3` to `COc1ccccc1Nc1c2c(nc3ccc(N)cc13)CCCC2`, the “hERG current change (%, negative = inhibition) at 10uM” value falls from -22.7% to -72.4%.

In the case of `O=C(NC1(C(=O)NC2CCCCC2)CCCCC1)c1ccccn1`, the “hERG current change (%, negative = inhibition) at 10uM” value is reported as 2.56%.

Source: paper PMC4336329 (PLoS ONE, 2015)
